# Test results from PubChem BioAssay (NCATS).
# Inconclusive results are not listed. Unmarked numbers belong to inactive results. The source made the active and inactive calls. Calls come from the whole dose curve; as a rule, active = well fitted inhibition curve with a large enough effect; inconclusive = small, poorly fitted or top-dose-only effect; inactive = flat fitted curve, though single readings scatter.
# Target: Calcium and integrin-binding protein 1 (Homo sapiens) (UniProt Q99828)
# Assay: Primary qHTS for Identification of Calcium Integrin Binding Protein 1 (CIB1) Competitor (AID 1508620);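 note: GST tagged CIB1 binding a fluorescein labelled alphaIIb integrin peptide tracer; top concentration of the series differs between compounds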
# Details: CIB1-GST / FITC-alphaIIb peptide fluorescence polarization; series mostly up to 57.7 µM; activity change, negative = inhibition: at the top concentration
# Procedure, shortened: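 CIB1-GST (1 uM final) and compound incubated 15 min at room temperature before adding FITC-alphaIIb peptide tracer (100 nM final). Competition for binding read by fluorescence polarization (ex 480, em 540) after another 15 min at room temperature.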
# % is set by controls: 0 for no effect and ±100 for the full control effect.
# Sequence of Calcium and integrin-binding protein 1 (Homo sapiens) (Q99828 whole entry, looked up): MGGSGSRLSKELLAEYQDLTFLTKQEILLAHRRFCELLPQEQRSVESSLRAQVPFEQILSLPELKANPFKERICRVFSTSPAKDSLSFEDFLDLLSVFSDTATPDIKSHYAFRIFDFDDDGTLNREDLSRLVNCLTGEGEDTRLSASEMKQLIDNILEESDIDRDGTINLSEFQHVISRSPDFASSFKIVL
Compound,"activity change, negative = inhibition",Potency
CC(C)Oc1cc(Nc2nc(N[C@@H](C)c3ccc(F)cn3)ncc2Cl)[nH]n1,-6.34%,–
CN[C@@H]1CN(c2ccc3c(=O)c(C(=O)O)cn(-c4nccs4)c3n2)C[C@@H]1OC,-2.96% [at 30.2 µM],–
COc1ccc2c(c1)CC[C@H]1[C@@H]2CC[C@]2(C)[C@@H](NCCCCCCN3C(=O)C=CC3=O)CC[C@H]12,-0.501%,–
CCc1cc(-c2n[nH]c(C)c2-c2ccc3c(c2)OCCO3)c(O)cc1O,-0.646%,–
Cc1ccccc1C(=O)c1ccc(Nc2ccc(Br)cc2N)cc1Cl,–,inactive
NS(=O)(=O)c1ccc(Nc2nc(OCC3CCCCC3)c3[nH]cnc3n2)cc1,–,inactive
CON(C)C(=O)N1N=C(c2cc(F)ccc2F)S[C@]1(CCCN)c1ccccc1,2.27%,–
CNC(=O)c1cc(Oc2ccc(NC(=O)Nc3ccc(Cl)c(C(F)(F)F)c3)c(F)c2)ccn1,–,inactive
Cc1cc(C(C)Nc2ccccc2)c2nc(N3CCOCC3)cc(=O)n2c1 (centres undefined),–,inactive
CN1CCC(COc2cnc(-c3cccc(Cn4nc(-c5cccc(C#N)c5)ccc4=O)c3)nc2)CC1,–,inactive
CCOC(=O)[C@H]1O[C@H]1C(=O)N[C@@H](CC(C)C)C(=O)NCCC(C)C,-1.74%,–
CCCCCCOC(=O)N=C(N)c1ccc(NCc2nc3cc(C(=O)N(CCC(=O)OCC)c4ccccn4)ccc3n2C)cc1,-1.28%,–
CO[C@H]1O[C@@H]2O[C@@]3(C)CC[C@@H]4[C@@H](C)CC[C@@H]([C@H]1C)[C@@]24OO3,-5.86%,–
CC(C)c1onc(-c2c(Cl)cccc2Cl)c1COc1ccc(C=Cc2cccc(C(=O)O)c2)c(Cl)c1,-4.41%,–
